LGR2 antag – Drosophila LGR2 receptor signaling inhibition; HEK293 LGR2, CRE-luciferase, bursicon-stimulated, 4 h; inhibition, % at 9.99 µM; hit rate 0.35% among 380,000;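 active = drop in luminescence signal, shown as inhibition above about 50% in the replicate tests, limit read from the data, passing the limit was not always enough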;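 also: agonist challenge used bursicon conditioned medium at about half maximal strength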
TROY signal inh – blocks TROY-dependent signaling in reporter cells; inhibition, % at 10 µM; Q293 LMP1-TROYcd NF-kB luciferase reporter, 4 h; hit rate 0.98% among 360,000;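 active = compounds whose plate-normalised and pattern-corrected inhibition of the luciferase reporter signal at the single screening dose is 50% or more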
EWS-Fli block – EWS/Fli transcriptional activity inhibition. A673 NR0B1-luciferase reporter, viability-normalised. inhibition, % at 12.6 µM. hit rate 0.67% among 350,000;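 active = mean inhibition of at least 50% after viability correction, with every replicate also passing that limit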;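 also: firefly luciferase signal divided by Alamar Blue viability fluorescence both relative to DMSO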
TWEAK-Fn14 inh – blocks TWEAK-Fn14 interaction in a reporter cell assay; TWEAK-stimulated Fn14 reporter cells, luciferase luminescence, 8 h; inhibition, % at 10 µM; hit rate 2% among 360,000; AID 1159606; in the data active = inhibition above about 50%
PAX8 inh HTS – PAX8 transcriptional activity inhibition | RMG-I TPO-luciferase reporter, SteadyGlo, 24 h | inhibition, % at 12.6 µM | hit rate 1.2% among 360,000 | AID 652154;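 active = mean replicate inhibition at least 60% with every replicate also reaching 60%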;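 also: luciferase light reporting Pax8 driven TPO promoter activity; plate controls were median of neutral control wells for no effect and mitoxantrone controls for full effect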
EBV LMP1 NFkB – Epstein-Barr LMP1 NF-kappaB reporter inhibition; LMP1-induced NF-kappaB luciferase reporter cells, luminescence; AID 504558; hit rate 0.69% among 350,000; inhibition, % at 12.5 µM; in the data active = inhibition above about 41%;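 also: 0% = neutral control wells and 100% = reference inhibitor control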
Numbers without * were called inactive; ! = a repeat was not active. Only some compounds are listed: those with a hit (about 3.2% of all), similar ones and a draw of the others.

Results for C[C@@H]1CCCCO[C@@H](CN(C)Cc2ccc(C(F)(F)F)cc2)[C@H](C)CN([C@@H](C)CO)C(=O)c2cc(NS(=O)(=O)c3ccc(F)cc3)ccc2O1 ?
LGR2 antag: -1.4; EWS-Fli block: 70.7*; PAX8 inh HTS: 104.9*

How did C[C@@H](NC(=O)C[C@@H]1CC[C@H]2[C@@H](COc3ccc(NC(=O)C4CCOCC4)cc3C(=O)N2C)O1)c1ccccc1 do in these assays?
LGR2 antag: -5.1; EWS-Fli block: -7.6; PAX8 inh HTS: -17.1

How did Cc1nc(-c2ccc(NC(=O)/C=C\C(=O)O)cc2)cs1 do in these assays?
LGR2 antag: -32.0; TROY signal inh: 61.1*; EWS-Fli block: -0.7; TWEAK-Fn14 inh: 20.2; PAX8 inh HTS: -15.3; EBV LMP1 NFkB: -4.9

What do the screens show for `O=C(Nc1nc2ccc(C(=O)N3CCCCC3)cc2s1)C1CCCCC1`?
LGR2 antag: -11.1; TROY signal inh: -4.7; EWS-Fli block: 54.4*; TWEAK-Fn14 inh: 2.4; PAX8 inh HTS: -25.8; EBV LMP1 NFkB: -20.8

Results for CC(=O)c1cccc(-c2csc3ncnc(Sc4nnnn4C)c23)c1 ?
LGR2 antag: inconclusive; TROY signal inh: 19.5; EWS-Fli block: -2.2; TWEAK-Fn14 inh: 75.4*; PAX8 inh HTS: 113.7*

Results for COc1ccccc1NC(=O)N1CCN(c2ccccn2)CC1 ?
LGR2 antag: -2.5; TROY signal inh: -16.1; EWS-Fli block: -4.7; TWEAK-Fn14 inh: 1.6; PAX8 inh HTS: -16.9; EBV LMP1 NFkB: 0.0

What do the screens show for `Cc1ccc(S(=O)(=O)Nc2ccc3c(c2)C(=O)N([C@@H](C)CO)C[C@H](C)[C@H](CN(C)Cc2ccc4c(c2)OCO4)OCCCC[C@@H](C)O3)cc1`?
LGR2 antag: 11.9; EWS-Fli block: 10.2; PAX8 inh HTS: 26.3

How did CC(C)NC(=O)N(C)C[C@H]1Oc2ccc(NC(=O)NC3CCCCC3)cc2C(=O)N([C@@H](C)CO)C[C@H]1C do in these assays?
LGR2 antag: 4.7; EWS-Fli block: -1.2

Results for COc1ccc(-c2ccc(C(=O)Nc3cccc(NS(C)(=O)=O)c3)c3occc23)c(C)c1 ?
LGR2 antag: 2.7; TROY signal inh: 43.1; EWS-Fli block: -16.5; TWEAK-Fn14 inh: 58.6*; PAX8 inh HTS: -18.6

What do the screens show for `CS(=O)(=O)c1ncc(Cl)c(C(=O)Nc2ccc(N3CCOCC3)cc2)n1`?
TROY signal inh: 21.9; TWEAK-Fn14 inh: -11.8; EBV LMP1 NFkB: 34.6

Results for C[C@@H]1CN([C@H](C)CO)C(=O)c2ccccc2-c2ccccc2CO[C@H]1CN(C)C(=O)Nc1ccc(-c2ccccc2)cc1 ?
LGR2 antag: 13.2; EWS-Fli block: -5.6; PAX8 inh HTS: 10.6

Results for CCN=C1NN=C(c2cc(C)n(Cc3ccco3)c2C)CS1 ?
TROY signal inh: -0.7; EWS-Fli block: 64.3*; TWEAK-Fn14 inh: 47.8; EBV LMP1 NFkB: 69.6*

What do the screens show for `COc1ccc2c3c(n(C)c2c1)[C@@H](CO)N(C(=O)C1CCOCC1)CC31CCN(C(=O)C2CCOCC2)CC1`?
LGR2 antag: -6.0; EWS-Fli block: -6.7; PAX8 inh HTS: 0.0

What do the screens show for `COc1ccc(-c2csc(N3CCN(c4cc(C)nc5ccccc45)CC3)n2)cc1OC`?
TROY signal inh: 41.6; EWS-Fli block: 29.5; TWEAK-Fn14 inh: 52.0*; PAX8 inh HTS: 36.3; EBV LMP1 NFkB: 31.1

What do the screens show for `C[C@H](CO)N1C[C@H](C)[C@H](CN(C)S(=O)(=O)c2ccc(Cl)cc2)OCCCC[C@H](C)Oc2ccc(NS(=O)(=O)c3ccc(F)cc3)cc2C1=O`?
LGR2 antag: 18.6; EWS-Fli block: 3.1; PAX8 inh HTS: 81.1*

Results for O=C(C[C@@H]1C[C@H]2c3cc(NC(=O)Nc4ccc(C(F)(F)F)cc4)ccc3O[C@H]2[C@H](CO)O1)NC1CCCCC1 ?
LGR2 antag: 12.9; EWS-Fli block: 19.4; PAX8 inh HTS: 66.9*

Results for N#CC1=C(N)NC(SCc2ccc(Br)cc2)=C(C#N)C12CCCCC2 ?
TROY signal inh: 54.0*; TWEAK-Fn14 inh: 1.9; PAX8 inh HTS: -6.2; EBV LMP1 NFkB: 3.6

Results for c1coc(C2=NC(c3ccco3)C(c3ccco3)N2)c1 (configuration not stated) ?
TROY signal inh: 9.0; TWEAK-Fn14 inh: 64.4*; EBV LMP1 NFkB: -10.0

Results for CC1=CC(C)(C)Nc2ccc(OC(=O)CN3C(=O)c4ccccc4C3=O)cc21 ?
TROY signal inh: 32.6; EWS-Fli block: 20.3; TWEAK-Fn14 inh: 89.2*; PAX8 inh HTS: 32.8; EBV LMP1 NFkB: 1.4

Results for CCC(C)c1ccc2oc(-c3ccc(NC(=O)Cn4cnc5c(=O)n(C)c(=O)n(C)c54)cc3)nc2c1 (configuration not stated) ?
TROY signal inh: 63.6*; TWEAK-Fn14 inh: 34.4; PAX8 inh HTS: -176.8; EBV LMP1 NFkB: 20.0

How did Cc1ccc2nc3sc(C(=O)N4CCOCC4)c(N)c3cc2c1 do in these assays?
TROY signal inh: 11.9; TWEAK-Fn14 inh: 9.6; PAX8 inh HTS: 82.0*; EBV LMP1 NFkB: 63.6*

What do the screens show for `COc1ccc(N=Cc2sc3ccccc3c2Cl)cc1`?
TROY signal inh: 67.0*; TWEAK-Fn14 inh: 71.3*; EBV LMP1 NFkB: -22.0

Results for O=C(C[C@@H]1C[C@H]2c3cc(NC(=O)C4CCC4)ccc3O[C@H]2[C@H](CO)O1)NCc1ccccc1F ?
LGR2 antag: 3.0; EWS-Fli block: 3.7; PAX8 inh HTS: 36.8

How did O=C(Cc1ccncc1)N1C[C@@H]2N[C@H](C1)C2c1ccc(-c2ccccc2)cc1 (some centres not stated) do in these assays?
LGR2 antag: -11.7; EWS-Fli block: 2.5; PAX8 inh HTS: -3.5

How did Cc1ccc(C(=O)Nc2nc(-c3ccco3)c(-c3ccco3)s2)o1 do in these assays?
LGR2 antag: -11.1; TROY signal inh: -6.8; EWS-Fli block: -4.8; TWEAK-Fn14 inh: 82.6*; PAX8 inh HTS: -0.9; EBV LMP1 NFkB: -7.8

Results for Cc1noc(C)c1S(=O)(=O)Nc1ccc2c(c1)C(=O)N([C@H](C)CO)C[C@H](C)[C@@H](CN(C)Cc1ccc(C(F)(F)F)cc1)OCCCC[C@H](C)O2 ?
LGR2 antag: 24.0; PAX8 inh HTS: 72.2*

What do the screens show for `C[C@H]1CCCCO[C@H](CN(C)Cc2ccc(Cl)c(Cl)c2)[C@@H](C)CN([C@@H](C)CO)C(=O)c2cc(NC(=O)Nc3ccc(F)cc3)ccc2O1`?
LGR2 antag: 19.0; EWS-Fli block: 0.2; PAX8 inh HTS: 92.3*

Results for CCN(c1ccccc1)S(=O)(=O)c1ccc(NC(=O)c2nc(S(C)(=O)=O)ncc2Cl)cc1 ?
TROY signal inh: 70.4*; TWEAK-Fn14 inh: 88.2*; EBV LMP1 NFkB: 2.4

How did Nc1ccc(-c2nc3cc(N)ccc3o2)cc1 do in these assays?
LGR2 antag: -21.8; TROY signal inh: -27.9; EWS-Fli block: -27.7; TWEAK-Fn14 inh: 25.2; PAX8 inh HTS: -129.8; EBV LMP1 NFkB: 7.2

Screening data (PubChem)
